Compounds with a hit are over-represented: about 1.7% of the library has one in this group of screens.
PTHR1 agonist: agonists of human PTHR1 parathyroid hormone receptor. Potency, µM (series often up to 115 µM), usual class: activators. 410,000 tested, 0.075% active. HEK293 GP2 PTHR1 cells, GloSensor cAMP luminescence, 1 h; also: nearly all actives have a fitted effect of over 55% in size
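HEK-293-derived GP2 cells expressing PTHR1 and a GloSensor cAMP reporter, 3,000/well, plated overnight, given luciferin plus IBMX (each 0.5 mM as added) for 1 h at 37 °C, then compound for 1 h at 37 °C. Luminescence was read after 15 min at room temperature.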
GLP1R inv ag: acts as inverse agonist at human GLP-1 receptor; 410,000 tested, 1.6% active; AID 624417; HEK293 GLP-1R CRE-luciferase, luminescence, 24 h; GLP-1R form is constitutively active; Potency, µM (top dose mostly 38.3 µM), most hits filed as inhibitors; P43220; also: nearly all actives have a fitted effect of over 55% in size
Target sequence (P43220 whole entry, looked up): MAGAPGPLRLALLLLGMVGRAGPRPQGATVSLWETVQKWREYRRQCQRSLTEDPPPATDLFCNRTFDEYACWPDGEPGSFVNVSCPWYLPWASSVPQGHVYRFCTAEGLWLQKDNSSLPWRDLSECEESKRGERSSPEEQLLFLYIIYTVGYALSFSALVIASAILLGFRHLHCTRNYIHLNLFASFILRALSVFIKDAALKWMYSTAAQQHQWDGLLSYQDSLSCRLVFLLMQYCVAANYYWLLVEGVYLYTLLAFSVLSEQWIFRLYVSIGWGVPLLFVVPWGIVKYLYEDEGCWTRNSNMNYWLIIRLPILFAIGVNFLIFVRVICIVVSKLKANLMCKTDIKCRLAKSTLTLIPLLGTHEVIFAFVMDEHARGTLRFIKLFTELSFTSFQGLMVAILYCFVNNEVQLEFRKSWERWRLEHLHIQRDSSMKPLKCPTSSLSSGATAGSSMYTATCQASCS
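Stable HEK293 clone (constitutively active GLP-1R + cAMP-response luciferase); 200 cells/uL plated, 12 h pre-culture, compound 24 hr, 37 deg C/5% CO2; detection reagent 12 min RT; luminescence.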
HEK293 tox: cytotoxic in the GLP-1 receptor inverse agonist counter-screen. HEK293 cAMP-luciferase reporter cells, luminescence, 24 h. Potency, µM (highest dose often 38.3 µM), usual class: inhibitors. 410,000 tested, 0.13% active. AID 624418;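 also: loss of luciferase light is scored as toxicity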
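Step one: seed cells (200 cells/uL, DMEM with 10% Nu serum, 1% pen-strep). Step two: 12-hour incubation at 37 deg C. Step three: pin 23 nL compound, incubate 24 hr. Step four: add luciferase reagent, read luminescence 12 min later.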
GLP-1R agonist: GLP-1 receptor (human) agonism | P43220 | HEK293 GLP-1R CRE-luciferase, luminescence, 4-6 h; cells express a hypersensitive GLP-1R form | Potency, µM (doses to about 45.6 µM), hits mostly activators | 380,000 tested, 0.007% active
A number is an active result; i = inactive; ? = inconclusive; nt = no result shown. Calls follow the shape of the dose curve; as a rule, active = well fitted curve in the direction sought with a large enough effect; inconclusive = small, poorly fitted or top-dose-only effect, or another doubt; inactive = no such curve, though single readings can be large; an effect the other way counts as inactive or inconclusive.

SMILES	PTHR1 agonist	GLP1R inv ag	HEK293 tox	GLP-1R agonist
CCC(=O)N1CCc2cc(S(=O)(=O)CCC(=O)N3CCN(c4cccc(C)c4)C(C)C3)ccc21 (stereo not given)	i	i	i	i
CCc1ccc(NC(=O)CC2C(=O)N(c3cccc(C)c3)C(=O)N2CCC(C)C)cc1 (stereo not given)	i	?	i	nt
CCN1C(=O)C2(c3ccccc31)c1c(oc3ccc(F)cc3c1=O)C(=O)N2CCCOC (stereo not given)	i	i	i	nt
COCCNC(=O)c1sc2nc3n(c(=O)c2c1C)CCC3	i	i	i	nt
Cc1ccccc1S(=O)Cc1ccc(C(=O)NC2CC2)o1 (stereo not given)	i	i	i	i
CCc1nc2ccccc2n1CC(=O)N1CCN(S(=O)(=O)c2cccc(C(F)(F)F)c2)CC1	i	i	i	i
CCCNC(=O)c1onc(CSc2ccc(Cl)cc2)c1C(=O)NCCC(C)C	i	10µM	i	i
COc1cc(C2c3c(-c4ccccc4O)n[nH]c3C(=O)N2Cc2ccco2)ccc1OCC(C)C (stereo not given)	i	?	i	nt
COC(=O)[C@@]12C[C@@H](CC(=O)NCc3cccs3)C(=O)N(Cc3cccc4ccccc34)C1=CCC(C)(C)C2	i	11µM	i	nt
CC(=Nc1ccc(C)cc1)c1sc2ccccc2c1O	i	12.6µM	i	i
OCCCn1c(-c2ccccc2)csc1=Nc1ccccc1	i	11µM	i	i
COc1ccc(NC(=O)C(c2ccc(Cl)cc2)C(C)C)cn1 (stereo not given)	i	7.9µM	i	i
COc1ccc(OCC(=O)Nc2ccc(N3CCN(C(=O)c4ccccc4)CC3)c(Cl)c2)cc1	i	10µM	i	i
CC1S/C(=N\N=C\c2cccc([N+](=O)[O-])c2)N(C(C)(C)C)C1=O (stereo not given)	i	3.55µM	i	i
Clc1cccc(-c2nc(NCCN3CCOCC3)c3ccccc3n2)c1	i	7.08µM	i	i
CN1CCC(N(C)S(=O)(=O)c2ccc(NC(=O)COc3ccc(Br)cc3Cl)cc2)CC1	?	2µM	?	i
CCc1ccc(CNC(=O)CCCn2ccc3cc(S(=O)(=O)N4CCCC4)ccc32)cc1	i	8.9µM	i	nt
CCC(C)(C)OC(=O)N[C@@H](Cc1c[nH]c2ccccc12)C(=O)N[C@@H](CCSC)C(=O)N[C@@H](CC(=O)O)C(=O)N[C@@H](Cc1ccccc1)C(N)=O	nt	nt	nt	i
CCOc1ccc2nc(NC(=S)N(C)C)sc2c1	i	?	?	i
CC1CCC(NC(=O)CCc2cn(Cc3ccc(F)cc3)c3ccccc23)CC1 (stereo not given)	i	?	i	nt
CCOC(=O)C1(CCOc2ccccc2)CCN(Cc2nccn2CC)CC1	i	10µM	?	i
c1ccc(CCn2nnnc2C(c2cccs2)N2CCN(Cc3ccc4c(c3)OCO4)CC2)cc1 (stereo not given)	i	7.1µM	?	i
CCc1cc(C(=O)OC)c(NC(=O)CN2CCN(C(=O)c3ccco3)CC2)s1	i	i	i	i
O=C(Cc1cccs1)Nc1ccc(-c2nc3ccccc3[nH]2)cc1	i	4.47µM	i	i
COc1ccccc1NC(=O)c1cc2n(n1)C(C(F)(F)F)CC(c1ccc3c(c1)OCO3)N2 (stereo not given)	i	2µM	i	i
SMILES	PTHR1 agonist	GLP1R inv ag	HEK293 tox	GLP-1R agonist
CC(C)(C)OC(=O)N1CCC(c2c(C(=O)NCCN3CCOCC3)cnn2-c2cccc(Cl)c2)CC1	i	i	i	nt
CC(C)(C)C(=O)OCCNc1nc(-c2ccccc2)nc2ccccc12	i	12.6µM	?	i
CC(=O)Nc1ccc(S(=O)(=O)NCC2CCC(C(=O)NCCCN(C)Cc3ccccc3)CC2)cc1 (stereo not given)	i	?	i	i
Cc1cc(NS(=O)(=O)c2cn(C)c(C)n2)ccc1Br	i	i	i	i
COCCOc1ccc(C(F)(F)F)cc1NC(=O)c1ccccc1	i	i	i	i
COc1ccc(OC)c(CNC(=O)c2ccc(-c3nc(CSc4ccccc4)c(C)o3)cc2)c1	i	?	i	nt
CCc1ccc(-c2cc(C)no2)cc1S(=O)(=O)NC(C)Cc1ccco1 (stereo not given)	i	3.5µM	i	i
Cc1ccccc1Nc1c(-c2ccccc2O)nc2sccn12	i	?	i	nt
O=C(Nc1cccc(Cl)c1)c1ccc2nc(Cc3ccccc3)oc2c1	i	10µM	?	nt
CC(C)c1nc2ccc(C(=O)NCCCN3CCN(c4cccc(Cl)c4)CC3)cc2o1	i	10µM	i	nt
COc1cc2c(cc1O)CCN[C@@]21CS[C@H]2c3c(OC(C)=O)c(C)c4c(c3C(COC1=O)N1C2C2c3c(cc(C)c(OC)c3O)CC([C@@H]1O)N2C)OCO4 (stereo not given in full)	nt	nt	nt	i
CN(CC(=O)N1CCOCC1)Cc1c(Cl)cccc1NC(=O)c1ccccc1	nt	nt	nt	i
CCOc1ccc(NC(=O)c2cnccn2)cc1	i	?	i	i
S=C(NCc1cccs1)Nc1cc(Cl)cc(Cl)c1	i	8.9µM	?	i
CC1=Nc2cc(C(=O)NCCN3CCOCC3)ccc2Sc2c(C)ccc(C)c21	i	?	i	i
CC1=Nc2cc(C(=O)NCCCN3CCOCC3)ccc2Sc2c(C)ccc(C)c21	i	8.91µM	i	i
O=C(Nc1ccc(F)cc1F)c1cc2ccc3cccnc3c2[nH]1	i	i	i	nt
COc1ccc(/C=N/NC(=O)c2cc(C(C)(C)C)[nH]n2)cc1COc1ccc(F)cc1F	i	6.31µM	?	i
S=C(Nc1ccc(Cl)c(Cl)c1)NC1CCCCC1	i	i	12.6µM	i
Fc1cccc(-c2cc3nc(-c4ccccc4)cc(N4CCC5(CC4)OCCO5)n3n2)c1	i	?	i	i
Nc1ccn([C@@H]2O[C@H](CO)[C@@H](O)[C@@H]2O)c(=O)n1	i	?	i	i
CC[n+]1c(/C=C/c2c[nH]c3ccccc23)ccc2cc(C)ccc21	i	10µM	?	i
Cc1cn2c(=O)cc(COc3ccc(NC(=O)c4cccc(F)c4)cc3)nc2s1	i	i	i	i
CCCCCCCCN1[C@@H](CC(=O)OCC)c2ccc(C(F)(F)F)cc2S1(=O)=O	i	10µM	i	i
COc1ccc(Oc2ccccc2/C=N/O)cc1	i	1µM	i	i
CC(C)c1ccc(NC(=O)CSc2nc(=O)n(Cc3ccccn3)c3c2CCC3)cc1	i	i	i	nt
CC(C)(C)OC(=O)N1CCC[C@H]1c1nnc(SCc2c(F)cccc2Cl)o1	i	8.91µM	i	i
COc1ccc2oc(=O)cc(CN3CCN(c4ccccc4F)CC3)c2c1	i	i	i	nt
CCCCn1c(N)c(N(CCOC)C(=O)COC(=O)COc2cc(C)c(Cl)cc2C(C)C)c(=O)[nH]c1=O	i	10µM	i	i
CC1=C(C(=O)OCc2ccc3c(c2)OCO3)C(c2ccccc2)NC(=O)N1 (stereo not given)	i	3.2µM	?	i

From PubChem
